Experimental data from ChEMBL document CHEMBL3988442, “University of Dundee, Small-Polar-MMV Screening Library” (2021).

Assays:
[1] = biological target: T1, Aspartate--tRNA(Asp/Asn) ligase (Mycobacterium tuberculosis (strain ATCC 25618 / H37Rv)) (UniProt P9WFW3); test: Assay for Asp RNA synthetase-1 from Mycobacterium tuberculosis; format: functional; design: scale not given: direction of the effect not stated beside the values; conditions: 30 µM; note: in the data most compounds retested in dose-response had high values
T1 sequence (whole entry): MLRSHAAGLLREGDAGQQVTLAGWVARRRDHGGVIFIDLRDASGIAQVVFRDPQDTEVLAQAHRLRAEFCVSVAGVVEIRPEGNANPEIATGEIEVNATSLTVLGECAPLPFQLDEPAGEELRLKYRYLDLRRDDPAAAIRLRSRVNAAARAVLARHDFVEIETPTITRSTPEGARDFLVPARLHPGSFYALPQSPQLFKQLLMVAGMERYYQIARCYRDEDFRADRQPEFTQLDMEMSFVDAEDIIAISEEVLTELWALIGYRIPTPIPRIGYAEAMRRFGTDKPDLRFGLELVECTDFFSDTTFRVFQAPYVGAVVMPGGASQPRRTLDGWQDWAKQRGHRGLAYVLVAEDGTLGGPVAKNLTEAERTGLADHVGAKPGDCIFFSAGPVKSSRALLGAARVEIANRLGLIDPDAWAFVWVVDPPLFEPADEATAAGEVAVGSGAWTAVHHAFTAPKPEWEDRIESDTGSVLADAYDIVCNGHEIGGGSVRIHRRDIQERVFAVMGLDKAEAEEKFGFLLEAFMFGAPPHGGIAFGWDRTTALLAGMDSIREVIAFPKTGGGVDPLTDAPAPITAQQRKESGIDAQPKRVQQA

[2] = biological target: Shiga toxin 2 (Escherichia coli O157:H7) (UniProt P09385+P09386); test: E. coli 0.157:H7 Shiga Toxin SOP - stx2 screening assay; format: functional; design: scale not given: direction of the effect not stated beside the values; conditions: 30 µM

Compound	Percent Effect [1] [%]	Percent Effect [2] [%]
Cc1nc(C)n(CC2CCCN(Cc3ccc(C(N)=O)cc3)C2)n1 (centres undefined)	-5.85	20.8
CC(NC(=O)NCCCc1n[nH]c(N)c1C#N)c1cccs1 (centres undefined)	-7.85	-34.7
Cn1nc2c(cc1=O)CN(CCc1nc3ccccc3c(=O)[nH]1)CC2	7.01	2.17
Cc1nnc(C(C)N2CCN(Cc3ccc4c(c3)OCO4)CC2)o1 (centres undefined)	-0.657	17.8
CCN(CC)CCNC(=O)c1nn(CC)cc1Cl	-6.16	-57
CC(C)N1CC(C(=O)NCCc2csc(-c3ccncc3)n2)CC1=O (centres undefined)	2.56	-26.5
Cc1nn(C)c(N(C)C)c1CNCc1ccccc1Cn1cncn1	-4.47	10.9
Cc1cc(C2CCCN2Cc2cc(=O)n(C)c(=O)n2C)on1 (centres undefined)	0.485	14.1
Cc1cc(=O)n2ncnc2n1CC(O)c1ccccc1Cl (centres undefined)	-0.03	-19.6
O=C1CCCN1Cc1nnc2n1CCN(Cc1ccoc1)CC2	1.71	-17.6
COc1ccc(COCC(O)CNC(=O)c2cc(C)cc(C)c2)cc1 (centres undefined)	-0.859	-16.6
Cc1nccc(CN2CC[C@H](Oc3cccc(F)c3)[C@@](C)(O)C2)n1	-0.368	-25.4
CCc1ccc(CN2CCC3(CC2)CNC(=O)CO3)o1	-0.662	-2.48
O=S(=O)(NCc1ccccc1Cn1cncn1)C1CCCC1	1.56	-9.86
c1coc(CN2Cc3nccn3CC(Cn3cncn3)C2)c1 (centres undefined)	-0.866	-9.64
CC(C)Cc1noc(CN2CCN(CCO)CC2)n1	-3.95	25.7
COc1cccc([C@@H]2CN(C(=O)c3ccc(C)cc3O)C[C@H]2C(=O)O)c1	1.74	-5.94
Cc1cnn(CC2CCCN2CC(=O)Nc2cc(C)nn2C)c1 (centres undefined)	0.972	-20.9
COCCN1CCCC1c1nccnc1Nc1nc(C)cs1 (centres undefined)	-3.52	0.955
CC(NC(=O)COc1ccc(F)cc1)c1nnc2n1CCCCC2 (centres undefined)	8.46	13.1
COc1ncccc1NC(=O)N(Cc1ccc(C)o1)C1CC1	-0.455	12.1
CCc1nc(CN2CCCN(Cc3cnn(C)c3)CC2)no1	-10.6	-4.68
Cc1csc(C2CCCN(C(=O)c3cc(Cl)c[nH]3)C2)n1 (centres undefined)	-3.61	29.7
COc1ccccc1S(=O)(=O)N1CCC(Oc2cccnn2)CC1	-2.24	-12.5
Cc1nnc(N2CCC(CNC(=O)OC(C)(C)C)CC2)c(C#N)c1C	-0.115	34.8
Cc1nc(COCc2cnc3n2CCN(CC2CCC2)C3C)cs1 (centres undefined)	-6	-3.62

Compound	Percent Effect [1] [%]	Percent Effect [2] [%]
CC(C)N(CC(N)=O)Cc1csc(Cc2ccccc2)n1	0.228	12
CCN(Cc1nc(C(C)C)no1)Cc1cccs1	0.386	-23.8
Cc1cnn(CC2CCCN2C(=O)CCc2nc3ccccc3[nH]2)c1 (centres undefined)	-0.857	-31.6
Cn1ccnc1-c1cccc(NC(=O)NCCCO)c1	-2.56	-54.8
CN(C)CC1CSCCCN1C(=O)Nc1ccc(C(C)(C)C)cc1 (centres undefined)	0.656	11.6
O=S1(=O)c2ccccc2C2(CCN(Cc3ccccc3)C2)N1CC1CC1 (centres undefined)	-4.07	12.3
Cn1ccnc1-c1cccc(NC(=O)NCCN2CCOCC2)c1	4.54	-60.9
c1ccc(-c2noc(CN3CCOC(Cn4cccn4)C3)n2)nc1 (centres undefined)	-2.01	11.3
Cc1nccn1-c1cccc(C2CCCN(C3CCCCC3)C2)n1 (centres undefined)	-3.11	-8.84
Cc1ncsc1-c1nnc(C2CCN(CC3CCCCC3)CC2)o1	-2.81	-22.2
O=C(CCCc1nnc(-c2ccccc2)o1)N1CCN(CCO)CC1	2.54	-26.3
COCCn1cc(C(=O)N2CCCC2c2cc(C)no2)ccc1=O (centres undefined)	-2.11	3.38
Cn1cc(CN2CCC3(CC2)CC(c2ccncc2)C(=O)N3)cn1 (centres undefined)	12.5	-4.24
CC(Cn1cccn1)NC(=O)NCCc1cnn(C)c1 (centres undefined)	-2.54	-3.5
COc1ccccc1[C@@H]1CN(C(=O)c2csc(C)n2)C[C@H]1C(=O)O	2.17	-9.43
CN(Cc1ccccc1)CC(O)Cn1cnc2ccccc2c1=O (centres undefined)	-0.611	-4.12
CSC(C)C(=O)NCCCc1cc(N)n(-c2ccccc2)n1 (centres undefined)	-3.65	-1.83
Cc1nc(N2CCCCC2)ncc1C(=O)N1CC(C)(C)[C@@](C)(O)C1	4.7	3.19
O=C1COC2(CCN(CC3CC3)CC2)CN1c1ccccc1	-0.547	5.01
Cc1nc(C)n(CC2CN(c3nnc(C)c(C)c3C#N)CCO2)n1 (centres undefined)	-1.7	27.3
NC(=O)Cn1cc(NC(=O)N2CCCC2)cn1	-2.12	-31.6
CCc1nc(C)c(C(=O)NCCNc2cnccn2)s1	4.33	8.72
COCC(=O)N1CCCC1c1ccnc(Nc2cnccn2)n1 (centres undefined)	0.0744	1.15
CN1CCN(c2nc(O)c3c(-c4ccccn4)ccnc3n2)CC1	-3.26	7.03
CCCN1CCCn2nc(CNS(=O)(=O)c3ccc(C)cc3)cc2C1	-1.38	6.63
Nc1nc2c(c(=O)[nH]1)CCN(C(=O)c1cccc3nccnc13)C2	6.9	-31.4
